In PubChem BioAssay AID1578 (Sanford-Burnham Center for Chemical Genomics, 2009):
Hit rate of the full screen: of about 290,000 compounds, about 3,000 (1%) were called active. Rule as the data show it: active = inhibition mostly above about 36% (no sharp cut-off); inactive = mostly below about 34%. Only a selection was taken, and actives are over-represented in it overall.

Assay: NOD1 signaling inhibitors, primary screen, cell-based, luminescence, uHTS (AID 1578);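 also: HEK-293T reporter cells stimulated with the NOD1 agonist gamma-tri-DAP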
Conditions: NOD1-driven NF-kB luciferase reporter cells, at 4 µM, hits give high values

inhibition, active:
O=c1cc(C(F)(F)F)[nH]c2c(C(F)(F)F)cccc12 72.8%
Cc1ccc2c(Cl)c(C(=O)Nc3cccnc3)sc2c1 87.9%
CCCn1nc([N+](=O)[O-])c(C(C#N)c2nc3ccccc3o2)c(Cl)c1=O (stereo not given) 80.5%
CCOc1ccccc1NC(=O)c1cc(C(=O)c2cc(Br)ccc2O)coc1=N 56.4%
N/C(=N\OC(=O)c1ccccc1Cl)c1ccccn1 54.7%
O=C(NCc1cccnc1)c1ccc(-c2cccc(Cl)c2Cl)o1 40.8%
COc1ccc(Cc2nnc(SCC(=O)NC3CCCC3)o2)cc1 71.8%
COc1cc(CNCc2ccc(OC)cc2OC)cc(OC)c1 79.5%
O=C(CCl)Nc1cc2[nH]c(=O)[nH]c2cc1Br 72.1%
CCOc1ccc2c(c1)C(C)=CC(C)(C)N2S(=O)(=O)c1ccc(NC(C)=O)cc1 74.1%
CC(C)[C@H](NC(=O)N1CCn2c1nc1ccccc12)C(=O)N[C@H](C(=O)O)c1ccccc1 68.4%
COC(=O)C1(CC2CC(c3cccc(Br)c3)=NO2)CCN(C(=O)OC(C)(C)C)CC1 (stereo not given) 43.4%
C=CCn1c(Sc2ncc([N+](=O)[O-])s2)n[nH]c1=O 30.1%

inhibition, inactive:
Nc1ccc(N=Nc2ccccc2)c2cccnc12 -3.3%
COc1ccc(C(=O)N/N=C/c2ccc(OC)c(COc3ccc(F)cc3F)c2)cc1 38.8%
Cc1ccc2nc(NC(=O)COC(=O)c3ccccn3)sc2c1 -22%
COc1ccccc1CNC(=O)C1CCN(C(=O)c2sccc2-n2cccc2)CC1 -18.4%
COc1cc2c(cc1OC)C(C1C(=O)CCCC1=O)N(C(=O)CCl)CC2 (stereo not given) -8%
C=CCC(c1ccccc1F)N(CCN1CCOCC1)C(=O)Nc1cccc(Cl)c1 (stereo not given) 7.7%
Cc1ccc(S(=O)(=O)N(C)c2cc(S(=O)(=O)N3CCOCC3)c(C)cc2C)cc1 -26.1%
Cc1ccnc(NC(=O)Nc2cccc(F)c2)n1 -65.5%
CCc1nc(Nc2ccc(N3CCN(C(C)=O)CC3)cc2)c2oc3ccccc3c2n1 7.6%
CCN(CC)C(=O)c1sc(NC(=S)N2CCN(C(=O)C3CCCO3)CC2)c(C(=O)OC)c1C (stereo not given) 2.3%
CCOP(=O)(OCC)C(NC(=O)Nc1ccccc1)c1ccccc1 (stereo not given) -11.6%
O=C(Oc1ccc(Cl)c2cccnc12)c1cccc([N+](=O)[O-])c1 -6.9%
CCn1c(Cc2ccc(OC)cc2)nnc1SCc1nc2ccccc2c(=O)[nH]1 -38.1%
CN1CCN(S(=O)(=O)c2cccc(C(=O)Nc3sc4c(c3-c3nc5ccccc5[nH]3)CCCC4)c2)CC1 -16%
CC(C)CNS(=O)(=O)c1ccc(CCC(=O)Nc2cc(Cl)ccc2Oc2ccccc2)cc1 23.4%
CN(C1CCCCC1)C(CNS(=O)(=O)c1ccc(Cl)cc1)c1ccccc1 (stereo not given) -15.5%
Nn1cc(-c2ccccc2)nc1SCC(=O)NCC1CCCO1 (stereo not given) -25.8%
Cc1cc(=O)oc2c(C)c(OCC(=O)N3CC[C@@]4(O)CCCC[C@H]4C3)ccc12 -30.1%
CC(C)Cn1c(N)c(C(=O)COC(=O)C2CCCCC2)c(=O)n(C)c1=O 0.4%
CCc1nc(C)cn1S(=O)(=O)c1ccc(Br)cc1 -17.6%
C/C(=N\NC(=O)c1cc(C)nc2ccccc12)c1ccco1 -18.1%
CCOC(=O)C(=O)N1CCN(c2nc(-c3ccc(Cl)cc3)cs2)CC1 -19.1%
COc1ccc(-c2cn3c4c(sc3n2)CCCC4)cc1 1.4%
O=C(O)CSc1nnc(-c2ccc(Cl)cc2Cl)n1-c1ccc(Br)cc1 14.7%
CN(Cc1ccc2nonc2c1)Cc1nc(Cc2cccc(F)c2)no1 -14.8%
Cc1ccc(/C=C2/SC(=Nc3ccc(F)cc3)NC2=O)s1 -8.8%
N#Cc1c(-c2ccccc2)c(C#N)c2nc3ccccc3n2c1N 37.8%
CC(C)(C)c1ccc(C(=O)N2CCCN(c3ccc([N+](=O)[O-])cn3)CC2)cc1 -3.4%
Cc1cc(C(=O)N2CCCC(CCC(=O)N3CCN(c4ccccn4)CC3)C2)c(C)o1 (stereo not given) -25.2%
COc1ccc(-c2csc3ncnc(Nc4ccc(O)cc4)c23)cc1 15.8%
CC1=CC(=C2C(=O)c3ccccc3C2=O)C=C(C)O1 -62.6%
CCN(C(=O)COC(=O)CSc1ccc([N+](=O)[O-])cc1)C1CCS(=O)(=O)C1 (stereo not given) -23.6%
CCOc1ccc(OCc2cccc(C(=O)N3CCCC3)c2)cc1 -38%
CN1/C(=C\C(=O)C[n+]2cccc(Br)c2)C(C)(C)c2ccccc21 30.4%
CCC(C)C(=O)Nc1cc(C(=O)OC)ccc1C(=O)OC (stereo not given) -11.8%
CC1(C)OC2OC(C(=O)N/N=C/c3ccccc3F)C3OC(C)(C)OC3C2O1 (stereo not given) -13.7%
O=C(O)c1ccc(N/N=C/c2ccc(-c3ccccc3)cc2)cc1 -27%
Cc1ccc(CS(=O)(=O)CCC(=O)NCCN2CCCC2)cc1 -7.3%
Cc1ccc(C(=O)c2oc3nc(C)cc(C)c3c2N)cc1 -6.8%
Cc1ccc(CS(=O)(=O)CCC(=O)NCCC(C)C)cc1 -16.6%
O=S(=O)(c1cccc(-n2cnnn2)c1)N1CCOCC1 -8.4%
Cc1sc(NC(=O)CSc2nc(O)cc(=O)[nH]2)nc1-c1ccccc1 -24.3%
O=c1cc(CNC2CCCCC2)c2ccccc2[nH]1 11.2%
COc1ccc(-n2ncc3c(N4CCC(C(N)=O)CC4)ncnc32)cc1 -30%
O=[N+]([O-])c1ccc(S(=O)(=O)N/N=C/c2ccco2)cc1 -34.8%
O=S(=O)(O)c1cccc2c(N=Nc3ccc(O)c4ncccc34)cccc12 25.1%
CCOC(=O)c1ccccc1NC(=O)c1c(F)c(F)c(F)c(F)c1F -18.5%
COc1cc2c(c(O)c1OC)-c1c(cc(OC)c(OC)c1OC)C[C@@H](C)[C@@H](C)C2 1.8%
O=C(CN1C2=NCCN2c2ccccc21)c1ccc(Br)cc1 6.8%
O=C(O)CSc1nc(-c2ccccc2)cc(=O)[nH]1 -22.9%
CSC1=NSC2=NC(=O)/C(=C\c3cccs3)C(=N)N12 -30%
Cc1cc(C(=O)CN2C(=O)c3ccccc3C2=O)c(C)n1Cc1cccs1 13.2%
Cc1ccc(CC2C(=O)N(c3cc(Cl)ccn3)C(=O)C2C)cc1 (stereo not given) -9.5%
CNCCCOc1ccc(C)cc1Br 13.5%
N#CCc1c(C#N)c(N)nc(N2CCCC(O)C2)c1C#N (stereo not given) -18.2%
C/C(CC(=O)NCc1ccc(Cl)cc1)=N\NC(=O)Cc1ccccc1 -22.7%
Oc1ccc(Br)cc1-c1cc(-c2ccccc2)n[nH]1 -13.2%
O=C(NCCc1csc(-c2ccccc2)n1)c1c(F)cccc1Cl -7.4%
Cc1cc(Oc2ccccc2)nc(-c2ccccc2O)n1 -12.6%
CCOC(=O)c1sc(NC(=O)c2cccc(S(=O)(=O)N3c4ccccc4CC3C)c2)cc1C (stereo not given) 6.7%
Cc1ccccc1OCC(=O)N/N=C/c1ccc(N2CCOCC2)o1 -23.5%
CCN1CCc2c(OCc3ccc(C)cc3)cccc2C1=O 2.6%
COc1cc(C2C3C(C)N(C)C(=O)N(C)C3N(C)C(=O)N2C)ccc1O (stereo not given) -20.9%
COC(=O)c1ccc(CN2C(=O)C(C)N(C(=O)c3c(F)cccc3F)c3ccccc32)cc1 (stereo not given) -2.1%
CC(C)C(=O)Nc1ccc(NC(=O)c2ccccc2Cl)nc1 -13.2%
COc1ccc(NC(C)=O)cc1S(=O)(=O)NC(Cc1ccccc1)C(=O)O (stereo not given) -2.4%
Cc1cc([N+](=O)[O-])ccc1NC(=O)Nc1ccc(F)cc1F -5%
CC(=O)NCc1ccc(-c2csc(N)n2)s1 1.1%
CCn1c(Cc2ccccc2)nnc1SCC(=O)Nc1cc(C)on1 5%
O=C(O)COc1ccccc1/C=N/NC(=O)c1cc(-c2ccccc2)nc2ccccc12 -11.3%
COc1cc(/C=C(\C#N)C(=O)Nc2ccccc2)ccc1OCCN1CCOCC1 -28.7%
Nc1nnnn1/N=C/c1ccccc1 -4%
Cc1ccc(S(=O)(=O)N(C)c2ccc(OC(=O)c3ccc(=O)[nH]c3)cc2)cc1 5.9%
N#Cc1c(-c2ccccc2)cc(-c2ccccc2)nc1SCc1nnc(-c2ccccc2)o1 12.9%
COc1cccc(C2Nc3ccccc3NC3=C2C(=O)CC(C)(C)C3)c1OC (stereo not given) -8.8%
COc1cccc2c1OC1(C)CC2/C(=C(\C)O)C(=O)N1 (stereo not given) -20.8%
CCc1ccc(NC(=O)CSc2nc3cc(C(=O)OC)ccc3c(=O)n2Cc2ccco2)cc1 -7.4%
C=C(C(=O)c1ccccc1)C(c1ccccc1)C(C)C(=O)c1ccccc1 (stereo not given) 44.3%
C/C(=C/Cc1c(O)cc2oc(C)cc(=O)c2c1O)COC1OC(CO)C(O)C(O)C1O (stereo not given) -47.3%
O=C1CN(C(=O)NCC(=O)N[C@H](Cc2ccccc2)C(=O)O)c2ccccc2N1 -34.2%
Cc1ccccc1OCc1nc2ccccc2c(=O)n1/N=C/c1ccco1 31.5%
O=C(CCn1nc(-c2ccccc2)ccc1=O)N1CCN(c2ccccn2)CC1 -14.7%
